TSHR agonist: agonists of human thyroid stimulating hormone receptor; P16473; HEK293-CNG-TSHR cells (CNG channel as cAMP sensor), membrane potential dye, cAMP; Potency, µM (doses to about 57.1 µM), for inactives: at the top dose activation, most hits filed as activators; 73,000 compounds, 0.48% hits; active means well fitted activation curve with a large enough effect in the main read-out, with a control signal flat, not every such curve was filed as active; inconclusive means small, poorly fitted or top-dose-only effect, or a change in a side signal; inactive means no such curve, though single readings can be large or run the other way; % of control where 0% means no effect;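 further: the control signal comes from parental cells without the receptor; potency means the concentration at half of the fitted maximal effect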
Target sequence (P16473 whole entry, looked up): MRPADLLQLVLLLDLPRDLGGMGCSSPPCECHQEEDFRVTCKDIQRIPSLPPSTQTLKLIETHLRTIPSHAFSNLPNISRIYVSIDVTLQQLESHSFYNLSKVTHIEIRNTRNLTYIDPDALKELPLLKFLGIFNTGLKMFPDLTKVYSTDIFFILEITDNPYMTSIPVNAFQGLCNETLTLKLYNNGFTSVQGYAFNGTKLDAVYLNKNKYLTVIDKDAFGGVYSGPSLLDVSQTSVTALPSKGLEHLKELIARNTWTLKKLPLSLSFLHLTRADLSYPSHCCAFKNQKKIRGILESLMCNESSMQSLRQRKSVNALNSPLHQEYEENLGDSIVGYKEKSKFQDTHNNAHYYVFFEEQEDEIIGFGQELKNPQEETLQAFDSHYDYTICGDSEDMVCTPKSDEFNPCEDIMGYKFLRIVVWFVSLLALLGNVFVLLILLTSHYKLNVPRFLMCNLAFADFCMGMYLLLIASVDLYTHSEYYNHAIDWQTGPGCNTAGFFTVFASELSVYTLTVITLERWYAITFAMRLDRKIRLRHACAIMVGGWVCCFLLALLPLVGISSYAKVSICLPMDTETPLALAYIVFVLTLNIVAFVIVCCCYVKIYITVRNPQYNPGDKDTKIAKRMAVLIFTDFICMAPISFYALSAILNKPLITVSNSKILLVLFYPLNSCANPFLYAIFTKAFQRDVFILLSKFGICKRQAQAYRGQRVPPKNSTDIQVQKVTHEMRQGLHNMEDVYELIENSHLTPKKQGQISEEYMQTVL
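HEK 293 cells stably expressing TSHR and a cAMP-gated CNG channel; parental CNG-only cells as counterscreen. Cells preloaded 60 min with membrane potential dye plus 100 uM RO 20-1724, then compound 30 min; fluorescence read at 590 nm.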
ERK AVP block: vasopressin-driven ERK pathway inhibition; HEK293-V1b, vasopressin-stimulated pERK AlphaScreen; Potency, µM (series often up to 57.5 µM), without a hit: at the highest dose activity, negative = inhibition, most hits filed as inhibitors; 72,000 compounds, 0.99% hits; further: potency means the concentration at half of the fitted maximal effect; on the % scale 0 is the no-effect control and ±100 the full control effect; nearly all actives have a fitted effect of over 55% in size
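qHTS, compounds titrated on V1b-expressing HEK293 cells. Preincubation 30 min at 37C, vasopressin 25 nM for 5 min, lysis 10 min, bead incubation 5 hr at room temperature.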
HEK293 cAMP cs: counter-screen for TSHR agonists: cAMP increase in parental HEK293; parental HEK293 CNG cAMP sensor, membrane potential fluorescence; Potency, µM (highest dose often 57.1 µM), for the others: at the top dose activation, most hits filed as activators; 73,000 compounds, 2.5% hits; AID 938; further: potency means the concentration at half of the fitted maximal effect; % of control where 0% means no effect; nearly all actives have a fitted effect of over 55% in size
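Parental HEK 293 cells stably expressing a modified CNG channel (no TSHR) report cAMP rise as membrane depolarization. Membrane potential dye with 100 uM RO 20-1724 was loaded for 60 min at room temperature, then compound added for 30 min; fluorescence read at 590 nm.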
Epigenetic mod: derepresses silenced GFP locus in mouse C127i cells | mouse C127i GFP locus derepression, cytometry, 30 h | Potency, µM (highest dose often 46.1 µM), for inactives: at the highest dose GFP derepression (activation) | 68,000 compounds, 0.09% hits; further: % of control where 0% means no effect
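Read-out is the number of GFP-positive cells, scored as fluorescent objects 20 to 120 um wide, reflecting derepression of a silenced CMV-GFP reporter in murine C127i cells after 30 h compound exposure at 37 C.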
Ub-GFP proteasome: ubiquitin-GFP accumulation via proteasome inhibition; Ubiquitin-GFP reporter cells, proteasome inhibition, GFP fluorescence; response scale: untreated = 0%, 10 µM MG-132 = 100%; Potency, µM (top dose mostly 45.9 µM), for inactives: at the top dose activation (GFP accumulation), hits mostly activators; 67,000 tested, under 10 active; active means well fitted activation curve with a large enough effect, not every such curve was filed as active; inconclusive means small, poorly fitted or top-dose-only effect, or another doubt; inactive means no such curve, though single readings can be large or run the other way; further: potency means the concentration at half of the fitted maximal effect
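U2OS Ub(G76V)-GFP reporter; O/N plating, 0.5% FBS; cpd 46 uM–2.9 nM, 4 h, 37 °C; GFP+ cell count, 488/515 nm; norm. to basal vs 10 uM MG-132; CRC fit.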
HBB splicing: hemoglobin beta splicing modulation. HBB splicing reporter cell assay, activation; EGFP reporter with mutant IVS2-654 intron; response scale: normalised to 500 nM splice-correcting PNA. Potency, µM (top dose mostly 46.1 µM), for inactives: at the highest dose activation, usual class: activators. 65,000 compounds, 0.06% hits. AID 925; further: potency means the concentration at half of the fitted maximal effect; 0% is about no effect
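Compounds were applied for 2 days to HeLa EGFP-654 cells, 500/well in Optimem with 2% FCS. The reporter's EGFP is disrupted by mis-splicing of beta-globin intron IVS2-654. Readout: summed well GFP fluorescence from 488 nm laser scanning; reference was 500 nM antisense […] 654 PNA.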
The depositor's hits bear a star; [ ] = remark or other dose. This is a sample that favours compounds with a hit; in the whole collection about 3.8% have one here. Unless noted, the call rests on the fitted dose curve; in most records, active means well fitted curve in the direction sought with a large enough effect; inconclusive means small, poorly fitted or top-dose-only effect, or another doubt; inactive means no such curve, though single readings can be large; an effect the other way counts as inactive or inconclusive.

`C[C@@]1(C(NS(=O)(=O)c2cccc3cccnc23)c2ccc(-c3ccccc3)cc2)C[C@H]1C1CCCCC1` (stereo not given in full) gave TSHR agonist 9%, ERK AVP block 2%, HEK293 cAMP cs 6% and HBB splicing 4%.
For COc1ccc(S(=O)(=O)Nc2ccc3c(c2)OCO3)cc1C(=O)O the results were TSHR agonist inconclusive and HEK293 cAMP cs 32µM*.
For O=C(Nc1ccc2ccccc2c1)[C@@H]1C[C@H]1[C@@H](NP(=O)(c1ccccc1)c1ccccc1)c1ccccc1 the results were TSHR agonist -1%, ERK AVP block -14%, HEK293 cAMP cs 12% and HBB splicing -1%.
For CCOC(=O)c1cnn(-c2nc(C)cc(C)n2)c1N the results were TSHR agonist inconclusive, ERK AVP block 4%, HEK293 cAMP cs inconclusive, Epigenetic mod 0%, Ub-GFP proteasome -6% and HBB splicing 0%.
O=C(NCc1ccc(Cl)cc1Cl)c1ccccn1 was read as TSHR agonist inconclusive, ERK AVP block -3%, HEK293 cAMP cs 25µM*, Epigenetic mod 0%, Ub-GFP proteasome 1% and HBB splicing 1%.
For COc1ccc(Oc2ncc3nc(C)c(=O)n(C[C@H]4CCCO4)c3n2)cc1 the results were TSHR agonist 9%, ERK AVP block -25%, HEK293 cAMP cs 21%, Epigenetic mod 2%[9.22 µM], Ub-GFP proteasome 11% and HBB splicing 2%.
CCc1nnc(NC(=O)CSc2nnc(COc3ccccc3)n2-c2ccc(C)cc2)s1 was read as TSHR agonist inconclusive, ERK AVP block 8%, HEK293 cAMP cs inconclusive, Epigenetic mod -1% and Ub-GFP proteasome 3%.
`Cc1noc(C)c1CSc1nnc(-c2ccccc2)n1Cc1ccco1` gave TSHR agonist inconclusive, ERK AVP block -16%, HEK293 cAMP cs 16µM*, Epigenetic mod 0%, Ub-GFP proteasome 1% and HBB splicing 0%[57.5 µM].
`COc1ccc(-n2c(=O)c(-c3ccccc3)nc3cnc(N4CCOCC4)nc32)cc1` gave TSHR agonist 2%, ERK AVP block 6%, HEK293 cAMP cs 7%, Epigenetic mod -3%[9.22 µM], Ub-GFP proteasome 9% and HBB splicing 0%.
`COc1cc2c(cc1OC)-c1cc(OCc3cccnc3)nc(=O)n1CC2` gave TSHR agonist 12%, ERK AVP block 13µM*, HEK293 cAMP cs -3%, Epigenetic mod 0%, Ub-GFP proteasome -4% and HBB splicing 2%[57.5 µM].
CCNc1ncc2nc(-c3ccc(Cl)cc3)c(=O)n(-c3ccc(OC)cc3)c2n1 was read as TSHR agonist 2%, ERK AVP block 2%, HEK293 cAMP cs 6%, Epigenetic mod -3%[9.22 µM], Ub-GFP proteasome 4% and HBB splicing 6%.
For COc1ccc(CNc2ncncc2-c2ccc(N(C)C)cc2)c(OC)c1 the results were TSHR agonist inconclusive, ERK AVP block inconclusive, HEK293 cAMP cs inconclusive, Epigenetic mod -1%[9.22 µM], Ub-GFP proteasome -6% and HBB splicing 0%.
Cc1ccccc1-c1nnc(SCC(=O)NC2CCCCC2)o1 was read as TSHR agonist inconclusive, ERK AVP block 3%, HEK293 cAMP cs 32µM*, Epigenetic mod -2%, Ub-GFP proteasome -2% and HBB splicing 2%.
`COc1cccc(-n2nnnc2SCC(=O)Nc2cccc(C)n2)c1` gave TSHR agonist inconclusive, ERK AVP block -12%, HEK293 cAMP cs 25µM*, Epigenetic mod 4%, Ub-GFP proteasome 2% and HBB splicing -1%.
Screening OC(COc1ccc(Cl)c2ccccc12)CN1CCN(c2ccccn2)CC1 (stereo not given) returned TSHR agonist 16%, ERK AVP block 20µM*, HEK293 cAMP cs 23%, Epigenetic mod -2%, Ub-GFP proteasome -1% and HBB splicing -7%.
For COc1ccc(NC(=O)Nc2ccc3c(c2)N(C)C(=O)CS3)cc1OC the results were TSHR agonist -16%, ERK AVP block 25µM*, HEK293 cAMP cs -2%, Epigenetic mod 0%, Ub-GFP proteasome 12% and HBB splicing 0%.
For COC(=O)c1ccccc1NC(=O)C1COc2ccccc2O1 (stereo not given) the results were Epigenetic mod 3%[20.6 µM].
Screening COc1cccc(NC(=O)CCN2CCN(c3ccccc3F)CC2)c1 returned TSHR agonist inconclusive and HEK293 cAMP cs 25µM*.
`CC(C)(C)n1nnnc1C(c1cccs1)N(Cc1ccccc1)Cc1cccnc1` (stereo not given) gave TSHR agonist inconclusive, ERK AVP block -8%, HEK293 cAMP cs 16µM*, Epigenetic mod 0% and Ub-GFP proteasome 8%.
Screening CCc1nc(SCC(=O)Nc2ccc3c(c2)OCCO3)c2oc3ccccc3c2n1 returned ERK AVP block inconclusive, HEK293 cAMP cs 13%, Epigenetic mod 2%, Ub-GFP proteasome -7% and HBB splicing 5%[0.369 µM].
Screening COC(=O)C/C=C\[C@@H](C)[C@@H](/C=N\O[C@@H](C)CN1CCCCc2nc(C)c(C)cc21)OC returned TSHR agonist inconclusive, ERK AVP block 13%[11.5 µM], HEK293 cAMP cs inconclusive and HBB splicing -1%[9.22 µM].
Cc1ccc(-c2nn(-c3ccccc3)cc2C2SCC(=O)N2Cc2ccccc2)o1 (stereo not given) was read as TSHR agonist 25µM*, ERK AVP block -3%, HEK293 cAMP cs 13%, Ub-GFP proteasome 3% and HBB splicing -1%.
COc1cc(C2N(c3ccccc3)CCN2c2ccccc2)cc(OC)c1OC was read as TSHR agonist 3.2µM*, ERK AVP block -3%, HEK293 cAMP cs 29%, Epigenetic mod 2%, Ub-GFP proteasome 0% and HBB splicing 0%[9.22 µM].
O=C(c1cccc(F)c1)N1CCC2(CC1)CCN(c1ccncc1)CC2 was read as TSHR agonist inconclusive, ERK AVP block 6%, HEK293 cAMP cs 4µM*, Epigenetic mod 0%[9.22 µM], Ub-GFP proteasome 2% and HBB splicing 4%.
COc1ccc(-n2c(C)c(C(C)=O)c(C(C)=O)c2C)cc1OC was read as TSHR agonist 8%, ERK AVP block 32µM*, HEK293 cAMP cs 6%, Epigenetic mod 0%, Ub-GFP proteasome 1% and HBB splicing -2%.
`COc1ccccc1-c1oc2ccccc2c(=O)c1OC` gave TSHR agonist inconclusive, ERK AVP block 4%, HEK293 cAMP cs 32µM*, Epigenetic mod -2%[9.22 µM] and Ub-GFP proteasome 2%.
For CCCCn1c(SCc2ccc(Cl)cc2)nc2c1c(=O)[nH]c(=O)n2C the results were TSHR agonist inconclusive, ERK AVP block 8%, HEK293 cAMP cs inconclusive, Epigenetic mod 2% and Ub-GFP proteasome 1%.
CCC(=O)N(Cc1cc2cc(OC)ccc2[nH]c1=O)c1ccc(C)cc1C was read as TSHR agonist inconclusive, ERK AVP block inconclusive, HEK293 cAMP cs 32µM*, Epigenetic mod 1% and Ub-GFP proteasome -1%.
